Results reported in ChEMBL document CHEMBL5308541, “MAIP: An Open-Source Tool to Enrich High-Throughput Screening Output and Identify Novel, Druglike Molecules with Antimalarial Activity” (ACS Med Chem Lett, 2023).
The whole screen tested about 4,800 compounds, of which about 420 (8.8%) showed an effect of 50% or more. Many of the other results were omitted from the sample, so strong results are more common in it than they were.

What follows are molecules tested on Plasmodium falciparum (assay: Confirmatory screen in NF54 nanoGlo assay, in single point, at 2uM, 72h). Details: timepoint 72 hour.
Assay type: functional, Erythrocyte

Row | SMILES | % Inhibition
1 | Cc1ccccc1-c1cccc(CNCCCN2CCC[C@H](O)C2)c1 | 12%
2 | CN(C)CCN1CCC(NC2CCC(O)(c3cccc(Cl)c3)CC2)CC1 (stereo unspecified) | 30%
3 | CN1CCN(CC2CCN(c3ccnc4ccccc34)CC2)CC1 | 99%
4 | CN(C)C1(CNc2nc(C(F)(F)F)nc3cc(F)ccc23)CCCCCC1 | 61%
5 | CCNc1nc(C)cc(Nc2ccc(NC(=O)Nc3ccc(F)cc3F)cc2)n1 | 98%
6 | c1ccc(-c2ccnc(C3CCN(CC45CNCC4C5)CC3)n2)cc1 (stereo unspecified) | 94%
7 | CCc1ccc2ncnc(NCCCN3CCN(CCO)CC3)c2c1 | 43%
8 | COc1ccc(-c2cc(C(=O)Nc3ccc(N4CCN5CCCC5C4)cc3)c3c(C)noc3n2)cc1 (stereo unspecified) | 41%
9 | C[C@H]1CCCN(CCNC(=O)c2ccc(-c3ccc4c(=O)[nH]ccc4c3)cc2)C1 | 58%
10 | CNc1nc(C)c(-c2ccnc(Nc3cccc(S(C)(=O)=O)c3)n2)s1 | 58%
11 | CCCN(CCN1CCN(CC)CC1)c1nc(-c2ccccn2)nc2c1CCC2 | 6%
12 | Cc1ccccc1CN1CCC(CNc2c3c(nc4ccccc24)CCC3)CC1 | 95%
13 | c1cncc(-c2ccc(CNC3CCN(Cc4cccs4)CC3)cc2)c1 | 45%
14 | N#Cc1ccc(N2C[C@H](COCC3CC3)C3(CCN(Cc4cccc(O)c4)CC3)C2)cc1C(F)(F)F | 80%
15 | CC(C)(C)n1ncc2c(NCc3ccc4cccnc4c3O)ncnc21 | 27%
16 | C[C@H](Nc1nc(N)c2ccccc2n1)c1cccc(-n2cncn2)c1 | 36%
17 | COc1ccc2cc(NC(=O)c3cc(-c4c(C)nn(C)c4C)[nH]n3)cnc2c1 | 73%
18 | Cc1ccc2[nH]c(-c3cc4n(n3)CCN(c3ccnc(N)n3)C4)nc2c1C | 89%
19 | COCCN1CC[C@H](CN(C)c2ccnc3cc(Cl)ccc23)C1 | 98%
20 | Cc1cc(N2CCC(NCCCN3CCCc4ccccc43)CC2)nc(N)n1 | 74%
21 | COc1cc2nc(-c3ccc(F)c4cccnc34)nc(N)c2cc1OC | 98%
22 | Cc1cc(NC[C@H]2CN(CC(C)C)CCO2)c2ccccc2n1 | 26%
23 | Cc1cccc(Nc2ccnc(Nc3ccc(N4CCN(C)CC4)cc3)n2)c1 | 93%
24 | Cc1ccn2cc(-c3ccc(N4CCC(NCc5cccnc5)CC4)cc3)nc2c1 | 60%
25 | OCCN1CCC(NCCc2cc(Cl)cc(Cl)c2)CC1 | 28%
26 | CCCN1CCC(Nc2cc(C)nc3ccccc23)CC1 | 77%

Row | SMILES | % Inhibition
27 | OC1(c2ccc(Cl)cc2)CCN(C[C@@H]2CCCN3CCCC[C@H]23)CC1 | 73%
28 | CCCN1CCC(N2CC(c3cccnc3)C(c3nc(C4CCCC4)no3)C2)CC1 (stereo unspecified) | -2%
29 | CC(C)CCOc1ccc2[nH]c(-c3cc(N4CCC[C@@H]4CS(C)(=O)=O)ccn3)cc2c1 | 99%
30 | Cc1cc(F)ccc1N1CCC(NCCCNc2cccnc2)CC1 | 18%
31 | COc1ccc(-c2cc(-c3ccccc3O)n([C@@H]3C(=O)Nc4ccc(Br)cc43)n2)cc1 | 31%
32 | Cc1ccccc1-c1cccc(N2CCC(NCC3CCNCC3)CC2)c1 | 99%
33 | COCCN1CCC[C@H](CNCc2cnn(-c3ccc4ccccc4c3)c2)C1 | 12%
34 | Cn1cc(-c2cncc(C(=O)NC3CCN(c4cccc(F)c4)CC3)c2)cn1 | 51%
35 | CNc1nc(N[C@H]2CCCN(Cc3ccc(Cl)cc3)C2)nc2c1CCC2 | 79%
36 | O[C@H]1CCN(Cc2ccccc2CNc2cccc(-n3ccnc3)n2)C1 | 94%
37 | Cc1ccc2nc(CCCNC3CCN(c4cc(C)nc(N)n4)CC3)oc2c1 | 29%
38 | CCCC(=O)NC1COCC1Cc1ccncc1 (stereo unspecified) | 83%
39 | Cc1ocnc1CNC[C@H](O)c1ccc(Cl)c(Cl)c1 | 89%
40 | NCC1(O)CCN(c2ccnc3cc(F)c(Cl)cc23)CC1 | 94%
41 | O=C(NCc1ccc(N2CCNCC2)c(F)c1)c1ccc(-c2noc(C(F)(F)F)n2)cc1 | 57%
42 | O=C(Nc1cnc2c(c1)COCC2)c1cc2c(OC(F)(F)F)cccc2[nH]1 | 95%
43 | COc1ccc(-c2cncc(C(=O)NCC3CCN(CCN(C)C)CC3)c2)cc1 | 94%
44 | CN1C(C)(C)CC(NC(=O)c2ccc(-c3cc(-c4cccc(C(F)(F)F)c4)n[nH]3)cc2)CC1(C)C | 45%
45 | CCOc1cc2nccc(N3C[C@H]4CN(C)C[C@H]4C3)c2cc1OCC | 98%
46 | CN1CCC(N(C)C[C@H](Nc2ncnc3ccccc23)c2ccccc2)CC1 | 99%
47 | Cc1ccc2nc(-c3cccc(NC(=O)c4ccc(OC(F)(F)F)c(Cl)c4)c3)[nH]c2n1 | 72%
48 | Fc1ccc(-n2cc(CNCCC3CCN(c4ccncc4)CC3)cn2)cc1 | 88%
49 | c1ccc2c(Nc3ccc4[nH]cnc4c3)c3ccccc3nc2c1 | 98%
50 | CCCc1cccc(CNC2CCN(C3CCN(C)CC3)CC2)c1 | 58%
51 | OC[C@H](CNCc1cc2ccc(F)cc2[nH]1)c1ccccc1Cl | 72%
52 | CCOc1ccc2nc(CN(CC)CC3CCN(C4CCN(C)CC4)CC3)ccc2c1 | 82%

Row | SMILES | % Inhibition
53 | Cc1cc(N2CCC(N(C)Cc3cc(-c4ccccc4)n[nH]3)CC2)nc(N)n1 | 21%
54 | Cc1ccc2[nH]cc(-c3cc(N4CCOCC4)nc(N)n3)c2c1 | 57%
55 | Cc1cc(NC[C@H](O)COc2ccc(F)cc2)nc2ccccc12 | 76%
56 | O[C@H](COc1ccccc1CNCc1cc(-c2ccccc2)[nH]n1)CN1CCCCC1 | 80%
57 | Cc1cc(N2CCC(Nc3ccnc4ccncc34)CC2)nc(C)n1 | 9%
58 | O=C(NC1CCN(CCOc2ccc(Cl)cc2)CC1)c1c[nH]c2ccncc2c1=O | 92%
59 | Cc1ccc(-c2cc(C(=O)NC3CCN(C4CCN(C)CC4)CC3)n[nH]2)cc1C | 98%
60 | COc1ccc2c(O)c(Br)c(C)nc2c1 | 78%
61 | O[C@@H](CNCc1cc2cc(Cl)c(Cl)cc2[nH]1)c1ccc(F)cc1 | 79%
62 | Cc1ccc2nc(NC[C@H]3CCN(C4CC4)C3)cc(C)c2c1 | 93%
63 | COC(=O)c1cn(CCNc2ccnc3cc(Cl)ccc23)cc2c(O)nnc1-2 | 95%
64 | CCN1CCN([C@H]2CCN(c3ccnc4ccncc34)C2)CC1 | 97%
65 | CC1CN(c2ccccc2NC(=O)c2ccc(-c3cnco3)cc2)CC(C)O1 (stereo unspecified) | -6%
66 | Cc1cc(O)c(Cl)cc1-c1ccc2nccc(N)c2c1 | 90%
67 | Cc1noc(-c2ccnc(NC[C@@H](c3ccccn3)N3CCOCC3)c2)n1 | 93%
68 | CCNc1cc(C)nc(NCCNC(=O)Nc2cc(F)cc(F)c2)n1 | 76%
69 | COCCN1CC[C@H](CNC2CCN(c3ncc4ccc(F)cc4n3)CC2)C1 | 59%
70 | CN1CCC(N2CCC(NC(=O)c3ccc(S(=O)(=O)N(C)C4CCCCC4)cc3)CC2)CC1 | 44%
71 | CCN1C[C@H](Nc2nc(C)nc3sccc23)[C@@H](OC)C1 | 98%
72 | CNc1nc(N2CCN(CC(=O)NC3CCCCC3)CC2)nc2ccccc12 | 23%
73 | CN(C)CCN1CCC(CNCc2ccc3ncccc3c2)CC1 | 5%
74 | Brc1cccc(NCCNC2CCN(Cc3cccnc3)CC2)c1 | 36%
75 | Cc1cc(N2CCC(NCCc3c[nH]cn3)CC2)nc(-c2ccccc2)n1 | 17%
76 | Cc1c(CN2CCC(O)(Cn3ccnc3)CC2)[nH]c2c(Cl)cccc12 | 96%
77 | COc1ccc(CNCc2cc3ccccc3[nH]2)cc1CN(C)C | 59%
78 | O[C@@]1(c2c[nH]nn2)CCN(c2ccnc3cc(Cl)ccc23)C1 | 59%

Row | SMILES | % Inhibition
79 | c1ccc(CCC23CN(Cc4ccccn4)CC2CN(Cc2ccns2)C3)cc1 (stereo unspecified) | 88%
80 | COCCCN1CCC(Nc2ncnc3cc(C)c(C)cc23)CC1 | 97%
81 | O=C(CCc1nnc(-c2ccc(-c3ccccc3)cc2)o1)NC[C@@H]1CCCN2CCCC[C@H]12 | 56%
82 | Cc1ccc2nccc(N3CCC(N4CCC(O)CC4)CC3)c2c1 | 10%
83 | COc1ccnc(NCCCc2nc(-c3ccncc3)cs2)n1 | 65%
84 | Cc1ccc2[nH]c(CNC[C@@H](CO)C3CCC3)cc2c1C | 65%
85 | Fc1cccc(Cl)c1CN1CCC(NC[C@H]2CCCOC2)CC1 | 24%
86 | C[C@@H](CNC1CCN(C2CCN(C)CC2)CC1)c1cccc(Cl)c1 | 98%
87 | CN1CCC(Oc2ccc(NC(=O)c3cn4ccnc4s3)cn2)CC1 | 86%
88 | Oc1ccc(OC(F)(F)F)cc1-c1ccc2nccn2n1 | 83%
89 | COCCNc1nc(N[C@@H](C)c2ccccc2)c2ccccc2n1 | 63%
90 | c1ccc(-c2nc3c(c(NCCNc4ncccn4)n2)CCC3)nc1 | 25%
91 | Clc1cccc(N2CC[C@H](CNC3CCN(Cc4ccco4)CC3)C2)c1 | 66%
92 | OC1CN(Cc2cnc(C3CCCCC3)nc2)CCC1Nc1ncccn1 (stereo unspecified) | 1%
93 | CCOc1cccc(N2CCN(C(=O)c3cc(-c4ccc(F)cc4)[nH]n3)CC2)n1 | 32%
94 | Cc1cc(N2CCC(NC3CCCC3Cc3ccc(F)cc3)CC2)nc(N)n1 (stereo unspecified) | 96%
95 | COc1ccc2[nH]cc(-c3ccc(N)nc3)c2c1 | -7%
96 | CN(C[C@H](O)COc1ccccc1CN1CCC(c2ccncc2)CC1)C1CCCCC1 | 39%
97 | Cc1cnccc1NCCNCc1ccc(OC(C)C)c(Cl)c1 | 73%
98 | COc1ccc2nc3cc(Cl)ccc3c(O)c2c1 | 57%
99 | Cc1cnccc1N1CCCN(Cc2ccccc2OCCN2CCN(C)CC2)CC1 | 99%
100 | O=C1CN(C(=O)c2ccnc3ccccc23)CCN1Cc1ccccc1F | 53%
101 | CC(CNc1nc(NCC(C)N2CCOCC2)c2cc(Cl)ccc2n1)N1CCOCC1 (stereo unspecified) | 87%
